Bioassay records (PubChem)
The list is not random: actives were taken first. Their share in the collection is about 3.4%.
OTUD3 block: inhibitors of human OTUD3 deubiquitinase | Q5T2D3 | inhibition, % at 25 µM | purified OTUD3, Ub-rhodamine fluorescence, 2 h | 47,000 tested, 0.7% active
USP28 block: human USP28 deubiquitinase inhibition. 47,000 tested, 3% active. purified USP28, Ub-rhodamine cleavage fluorescence, 30 min. inhibition, % at 25 µM. Q96RU2
Target sequence (Q96RU2 whole entry, looked up): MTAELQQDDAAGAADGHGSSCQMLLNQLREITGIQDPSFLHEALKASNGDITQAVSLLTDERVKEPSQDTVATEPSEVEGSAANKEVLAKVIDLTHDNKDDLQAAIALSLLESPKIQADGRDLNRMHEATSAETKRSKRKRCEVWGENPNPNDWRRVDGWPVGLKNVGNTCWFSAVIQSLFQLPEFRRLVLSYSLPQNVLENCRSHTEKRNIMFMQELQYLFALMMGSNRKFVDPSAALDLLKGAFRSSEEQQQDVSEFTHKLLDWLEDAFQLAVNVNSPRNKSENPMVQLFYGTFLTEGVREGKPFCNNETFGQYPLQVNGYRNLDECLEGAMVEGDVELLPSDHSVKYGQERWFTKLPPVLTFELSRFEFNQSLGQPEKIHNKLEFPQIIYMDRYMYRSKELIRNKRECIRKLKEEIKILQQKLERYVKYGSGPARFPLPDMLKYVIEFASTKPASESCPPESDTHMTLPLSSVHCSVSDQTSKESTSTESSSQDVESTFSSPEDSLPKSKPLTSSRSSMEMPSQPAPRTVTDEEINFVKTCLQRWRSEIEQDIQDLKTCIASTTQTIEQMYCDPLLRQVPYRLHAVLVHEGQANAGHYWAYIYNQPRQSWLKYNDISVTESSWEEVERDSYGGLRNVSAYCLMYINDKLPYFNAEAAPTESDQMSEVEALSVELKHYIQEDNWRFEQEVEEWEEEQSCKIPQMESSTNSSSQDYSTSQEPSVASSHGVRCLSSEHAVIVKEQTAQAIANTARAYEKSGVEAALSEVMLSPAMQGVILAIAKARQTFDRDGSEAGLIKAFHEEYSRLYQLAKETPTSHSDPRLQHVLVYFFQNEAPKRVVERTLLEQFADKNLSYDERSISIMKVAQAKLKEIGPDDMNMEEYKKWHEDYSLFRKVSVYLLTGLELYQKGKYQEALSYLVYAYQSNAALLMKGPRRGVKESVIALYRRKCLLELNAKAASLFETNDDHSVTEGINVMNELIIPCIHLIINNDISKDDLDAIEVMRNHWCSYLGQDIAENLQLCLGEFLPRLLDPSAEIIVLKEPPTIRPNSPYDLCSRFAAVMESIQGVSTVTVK
Large screens that a line does not name were inactive. Cut-off read from the data, not from the text of the source: active = inhibition above about 30%; inactive = the rest.

CCNC(=O)c1cc2nc(N(C)C)n(-c3ccccc3)c2s1	none
N[C@@H](Cc1ccccc1)C(=O)N1CCC2(CC1)CN(C(=O)c1ccc(Cl)cc1)CCO2	USP28 block 45
CC[C@H](C)C[C@H]1CC[C@](O)([C@](C)(O)C(=O)N[C@@H]2C(=O)N3NCCC[C@@H]3C(=O)N(O)[C@@H](C)C(=O)NCC(=O)N3NCCC[C@H]3C(=O)N(O)[C@H](C)C(=O)O[C@H]2C(C)C)O[C@@H]1C	OTUD3 block 72.7, USP28 block 48.5
O=C(Cc1ccccc1F)N1CCc2c(nc(N3CCCC3)[nH]c2=O)C1	none
COc1ccccc1CC(CC(=O)Nc1cc(C)ccc1C)C(=O)O (stereo unspecified)	none
Cc1noc(C)c1-c1ccc(S(=O)(=O)Nc2ccccc2)cc1	none
COc1ccc(OC)c(NC(=O)c2cc3c(OC)cccc3[nH]2)c1	none
Cc1cc(N2CCN(C(=O)C(C)Oc3ccccc3)CC2)nc2nncn12 (stereo unspecified)	none
CC(=O)c1ccc(S(=O)(=O)Nc2ccc(C(=O)O)cc2)cc1	none
Cc1cc(NC(=O)c2nnn(-c3ccccc3Cl)c2C)no1	USP28 block 85.8
Cc1ccc(NC(=O)Cn2c(=O)n(CC(=O)NCc3ccco3)c(=O)c3ccccc32)cc1C	OTUD3 block 41, USP28 block 44
COc1cc(Cl)ccc1C(=O)Nc1cccc(-n2cnnn2)c1C	none
CCSc1ccccc1C(=O)NCC1(O)CCOc2ccccc21 (stereo unspecified)	none
CSc1ccc(C(=O)Nc2nc(-c3ccncc3)cs2)cc1	none
COc1ccc(C(=O)Nc2cc(-c3ccccn3)no2)cn1	USP28 block 62.5
COc1ccc(NC(=O)[C@H](C)NC(=O)c2cc3c(OC)cccc3[nH]2)cc1Cl	OTUD3 block 87.9, USP28 block 74.2
Cc1ccc(OCC(=O)Nc2cccn3nc(-c4cccnc4)nc23)cc1	none
CCc1cc(=O)n(CC(=O)Nc2ccc(F)c(F)c2)c(N2CCOCC2)n1	none
O=c1[nH]c(C2CCN(S(=O)(=O)c3ccc(S(=O)(=O)NC4CC4)cc3)CC2)nc2c1nnn2Cc1ccc(F)cc1	none
Cc1ccc(Cl)cc1NC(=O)Cn1c(=O)n(CCC(=O)NC2CCCC2)c(=O)c2ccccc21	none
Cc1c(C)c2ccc(OCC(=O)N3CC[C@@]4(O)CCCC[C@H]4C3)cc2oc1=O	none
Cc1ccc([N+](=O)[O-])cc1S(=O)(=O)Nc1cc2sc(=O)oc2c2ccccc12	OTUD3 block 32.5, USP28 block 61.5
COc1cccc(-c2nnc(NC(=O)CSc3ccc(Cl)cc3)o2)c1	none
CC(C)NS(=O)(=O)c1ccc(OCC(=O)N2CCC(Cc3ccccc3)CC2)cc1	USP28 block 78.6
O=c1ccc(-c2noc(-c3n[nH]c4ccccc34)n2)c[nH]1	none
O=C1CN(C(=O)COc2cccc(Cl)c2Cl)c2ccccc2N1	none
CC(=O)Nc1ccc(NC(=O)N[C@H]2C[C@H]3CN(C)c4ccccc4CN3C2)cc1	USP28 block 31
Cc1ccc(Cl)cc1N(Cc1ccc(C(=O)N2CCOCC2)cc1)S(=O)(=O)c1ccccc1	none
O=c1[nH]c(C2CCN(S(=O)(=O)c3ccc(S(=O)(=O)NC4CC4)cc3)CC2)nc2c1nnn2Cc1c(Cl)cccc1Cl	none
O=C(CCc1ccccc1)Nc1ccc2c(c1)nc1n2CCN(C2CCCC2)C1	none
CC(C)(C)c1ccc(C(=O)Nc2ccc([C@@H](O)[C@H]3COCC(=O)N3)cc2)cc1	USP28 block 47
CCCn1ncc(CN2CCC(C(=O)Nc3ccccc3-c3cccc(OC)c3)CC2)c1C	none
CC(C)C(=O)N1CCc2cc(-c3csc(NC(=O)CN4CCc5ccccc5C4)n3)ccc21	none
Cc1cc(NC(=O)c2nnn(-c3ccc(Cl)cc3)c2C)no1	none
Cc1ccc(NC(=O)c2nnn(-c3cccc(F)c3)c2C)cc1C	none
O=C(c1cc2ccccc2o1)N1CCc2sccc2C1c1ccccc1 (stereo unspecified)	none
Cc1ccc(C)c(Cn2nnc3c(=O)[nH]c(C4CCN(S(=O)(=O)c5ccc(S(=O)(=O)NC6CC6)cc5)CC4)nc32)c1	USP28 block 42.2
Cn1c(=O)c2c(nc(SCc3nnc(-c4ccccc4)o3)n2Cc2ccc(F)cc2)n(C)c1=O	USP28 block 33.0
COc1cccc(/C=C/C(=O)Nc2ccc(N3CCOCC3)cc2)c1OC	USP28 block 59.6
O=c1[nH]c(C2CCN(S(=O)(=O)c3ccc(S(=O)(=O)NC4CCCCC4)cc3)CC2)nc2c1nnn2Cc1c(Cl)cccc1Cl	USP28 block 48.7
O=C(NCc1ccccc1Cl)C1=Cc2ccccc2OC1	none
Cc1cc(O)cc2c1C(=O)c1c(O)ccc(O)c1C2=O	none
CN1C[C@@H]2C[C@H](NC(=O)Nc3ccc(F)cc3)CN2Cc2ccccc21	none
Cc1c(C(=O)Nc2ccc(Oc3ccccc3)cc2)nnn1-c1cccc(Cl)c1	USP28 block 49.9
CCOc1ccc(NC(=O)CCc2csc(NC(=O)c3ccc(=O)[nH]c3)n2)cc1	none
COc1ccccc1NC(=O)c1nnc2c(-c3ccccc3)c(C)nn2c1C	none
COc1ccccc1N1CCn2c(nc3cc(NS(C)(=O)=O)ccc32)C1	none
Cc1nn(-c2nc3ccccc3[nH]2)c2c1C(c1ccccc1Cl)CC(=O)N2 (stereo unspecified)	none
CCc1ccc(NC(=O)c2nnn(-c3cccc(F)c3)c2C)cc1	none
COc1ccc(CCNc2ncnc3oc(C)c(C)c23)cc1OC	none
Cc1ccnc2nc(C(=O)Nc3nc4ccc(Oc5ccccc5)cc4s3)nn12	none
O=C1COC2(CCN(C(=O)N3CCCC3)CC2)CN1Cc1ccccc1	none
CC(C)(C)NS(=O)(=O)c1cc(C(=O)OCC(=O)Nc2cc(Cl)ccc2Oc2ccccc2)ccc1Cl	none
O=C(Nc1ccccc1)N1CCCC2(CCCN2CCCc2ccccc2)C1 (stereo unspecified)	none
Cc1c(NC(=O)c2cccc3c2SCCC3=O)cccc1[N+](=O)[O-]	none (no result: USP28 block)
CCN1C(=O)c2cccnc2Sc2cc(NC(=O)c3ccc(Cl)s3)ccc21	USP28 block 50.8
Cc1cc(NC(=O)Cn2c(=O)n(CCCCC(=O)NCc3ccco3)c(=O)c3ccccc32)ccc1Br	none
Cc1ccc(-c2cn3ccsc3n2)cc1	none
Cc1ccc(C)c(NC(=O)CSc2nnc(-c3ccccn3)n2Cc2ccco2)c1	none
Cc1ccc(Cl)cc1NC(=O)Cn1c(=O)n(CCC(=O)NCc2ccco2)c(=O)c2ccccc21	none
CCN1C(=O)Cc2cc(NC(=O)c3ccc(-c4ccccc4)cc3)ccc21	none
NS(=O)(=O)c1ccc(NS(=O)(=O)c2ccc(NC(=O)Nc3ccc(Cl)cc3)cc2)cc1	USP28 block 74.7
Fc1ccc(Cc2nc(-c3ccnc(N4CCCC4)c3)no2)cc1	USP28 block 47.9
Cc1ccc(-c2csc(-n3ncc(C(=O)N4CCN(C(=O)Nc5cccc6ccccc56)C(C)C4)c3C(C)C)n2)cc1 (stereo unspecified)	none
COc1cccc([C@@H]2c3c(C)nn(C)c3NC(=O)[C@H]2NC(=O)c2ccc(Cl)cc2)c1	USP28 block 35
Cc1ccc(NC(=O)c2nnn(-c3ccccc3Br)c2C)cc1C	USP28 block 84.1
CN1C(=O)c2cc(NC(=O)c3ccccc3Cl)ccc2Oc2ccccc21	USP28 block 79.8
Cc1ccc(NC(=O)COc2ccccc2C#N)cc1	none
COc1ccc(C2CNCCN2C(=O)CCc2c(C)noc2C)cc1 (stereo unspecified)	none
